Laboratory results reported in article PMC5700166.
Where a chain is given by its changes, count along the chain named.

Experiments:
Assay in all cases: protein-binding microarray (PBM); PBM: ~300 nM protein, 6 mM HEPES pH 7.8, 80 mM KCl, 0.5 mM EDTA, 0.5 mM EGTA, 6% glycerol, 35 ng/ul poly-dIdC, 1% milk, 1 h, room temperature; Ap Aiptasia and Nv Nematostella (sea anemones) / Co Capsaspora / Aq Amphimedon (sponge) / Dm Drosophila / Hu human; RHD is the Rel homology domain; high values mean tight binding
Details in all cases: dsDNA, one strand shown
GST-Ap-NF-kB RHD = molecular target: T1, GST-Ap-NF-kB RHD (Exaiptasia pallida (Aiptasia), UniProt A0A913YAJ5 2-422)
T1 sequence: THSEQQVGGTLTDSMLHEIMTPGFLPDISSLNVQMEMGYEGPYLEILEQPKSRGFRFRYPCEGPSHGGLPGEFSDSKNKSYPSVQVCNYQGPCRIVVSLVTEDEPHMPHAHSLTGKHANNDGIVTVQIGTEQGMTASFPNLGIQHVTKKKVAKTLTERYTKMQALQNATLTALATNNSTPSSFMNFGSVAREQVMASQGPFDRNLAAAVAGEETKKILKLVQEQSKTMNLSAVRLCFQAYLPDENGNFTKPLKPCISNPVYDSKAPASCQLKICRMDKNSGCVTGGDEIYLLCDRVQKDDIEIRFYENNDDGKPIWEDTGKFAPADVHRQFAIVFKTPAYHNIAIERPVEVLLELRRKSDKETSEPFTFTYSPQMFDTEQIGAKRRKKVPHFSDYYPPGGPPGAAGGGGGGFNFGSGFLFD

[1] = molecular target: T2, GST-Nv-NF-kB (Cys allele) (Nematostella vectensis, UniProt E5G601 2-411)
T2 sequence: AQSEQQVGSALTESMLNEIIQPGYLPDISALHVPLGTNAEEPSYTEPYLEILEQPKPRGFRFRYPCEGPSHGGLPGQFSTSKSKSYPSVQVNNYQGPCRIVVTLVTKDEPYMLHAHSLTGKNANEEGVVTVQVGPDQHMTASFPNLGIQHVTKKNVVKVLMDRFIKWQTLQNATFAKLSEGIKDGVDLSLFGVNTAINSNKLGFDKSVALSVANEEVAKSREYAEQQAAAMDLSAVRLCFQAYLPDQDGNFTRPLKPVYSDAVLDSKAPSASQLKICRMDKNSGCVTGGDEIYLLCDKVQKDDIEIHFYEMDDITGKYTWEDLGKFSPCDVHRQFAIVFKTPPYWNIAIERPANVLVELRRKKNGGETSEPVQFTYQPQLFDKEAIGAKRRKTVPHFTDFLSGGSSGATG

[2] = molecular target: T3, GST-Nv-NF-kB (Ser allele) (Nematostella vectensis, UniProt A7UNT2 2-411)
T3 sequence: T2 sequence with Q21R, C66S, S207N, E215Q, V217A, E225K, A268E, D399E

GST-Co-NF-kB = molecular target: T4, GST-Co-NF-kB (Capsaspora owczarzaki, UniProt F1ARL5 200-546)
T4 sequence: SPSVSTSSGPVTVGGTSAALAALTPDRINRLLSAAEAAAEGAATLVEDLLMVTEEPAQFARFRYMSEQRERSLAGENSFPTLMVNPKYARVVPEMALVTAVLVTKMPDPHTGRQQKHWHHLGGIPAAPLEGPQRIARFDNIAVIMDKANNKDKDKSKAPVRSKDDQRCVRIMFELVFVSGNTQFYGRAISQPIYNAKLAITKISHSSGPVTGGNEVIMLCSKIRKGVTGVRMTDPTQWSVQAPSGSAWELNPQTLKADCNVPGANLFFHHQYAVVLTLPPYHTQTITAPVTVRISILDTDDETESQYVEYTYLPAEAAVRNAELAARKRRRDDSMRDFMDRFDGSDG

GST-Dm-Relish = molecular target: T5, GST-Dm-Relish (Drosophila melanogaster, UniProt Q94527 99-473)
T5 sequence: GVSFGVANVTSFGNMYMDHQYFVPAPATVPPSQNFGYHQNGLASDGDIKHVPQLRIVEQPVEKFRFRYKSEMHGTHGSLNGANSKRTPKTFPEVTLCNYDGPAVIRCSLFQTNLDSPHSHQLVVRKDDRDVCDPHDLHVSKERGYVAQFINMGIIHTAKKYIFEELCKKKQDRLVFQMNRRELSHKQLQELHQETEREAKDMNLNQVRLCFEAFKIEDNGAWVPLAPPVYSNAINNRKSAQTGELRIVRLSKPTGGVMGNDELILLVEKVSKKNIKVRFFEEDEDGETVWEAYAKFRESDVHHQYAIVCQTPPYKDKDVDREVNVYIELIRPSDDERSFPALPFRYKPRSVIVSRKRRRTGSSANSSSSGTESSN

GST-Aq-NF-kB = molecular target: T6, GST-Aq-NF-kB (Amphimedon queenslandica, UniProt A9Y5G7 2-389)
T6 sequence: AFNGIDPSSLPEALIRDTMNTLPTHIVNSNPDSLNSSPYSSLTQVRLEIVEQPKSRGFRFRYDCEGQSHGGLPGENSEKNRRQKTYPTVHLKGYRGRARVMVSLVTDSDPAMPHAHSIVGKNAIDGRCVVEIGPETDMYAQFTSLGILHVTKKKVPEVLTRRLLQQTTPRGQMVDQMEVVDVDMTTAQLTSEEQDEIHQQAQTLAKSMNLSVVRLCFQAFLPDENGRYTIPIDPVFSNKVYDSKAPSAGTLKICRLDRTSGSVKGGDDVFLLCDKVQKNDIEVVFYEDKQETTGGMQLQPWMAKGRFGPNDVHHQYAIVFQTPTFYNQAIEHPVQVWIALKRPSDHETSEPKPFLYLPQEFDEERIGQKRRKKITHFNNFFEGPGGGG

Sequence	binding signal (GST-Ap-NF-kB RHD)	binding signal [1]	binding signal [2]	binding signal (GST-Co-NF-kB)	binding signal (GST-Dm-Relish)	binding signal (GST-Aq-NF-kB)
CCGATTAACATCAAGCCCCCCCATGATGTTAATCGGGTCTTGATTCGCTTGACGCTGCTG	4.83 z-score	3.07 z-score	3.1 z-score	3.51 z-score	3.97 z-score	3.85 z-score
CCGATTAACATCAGAAATCCCAATGATGTTAATCGGGTCTTGATTCGCTTGACGCTGCTG	2.44 z-score	2.13 z-score	1.82 z-score	1.84 z-score	5.13 z-score	2.14 z-score
CCGATTAACATCACGTTTTTCCCTGATGTTAATCGGGTCTTGATTCGCTTGACGCTGCTG	3.81 z-score	4.59 z-score	6.7 z-score	5.98 z-score	4.58 z-score	4.26 z-score
CCGATTAACATCAGGGGAGATTATGATGTTAATCGGGTCTTGATTCGCTTGACGCTGCTG	6.83 z-score	5.48 z-score	6.7 z-score	5.91 z-score	2.68 z-score	4.52 z-score
CCGATTAACATCACGGGGGGAAATGATGTTAATCGGGTCTTGATTCGCTTGACGCTGCTG	6.31 z-score	6.61 z-score	7.51 z-score	11.2 z-score	4.78 z-score	5.52 z-score
CCGATTAACATCATTAGGGAAAATGATGTTAATCGGGTCTTGATTCGCTTGACGCTGCTG	3.51 z-score	6.08 z-score	7.94 z-score	2.21 z-score	1.55 z-score	4.53 z-score
CCGATTAACATCAGTATTCCCCATGATGTTAATCGGGTCTTGATTCGCTTGACGCTGCTG	6.37 z-score	7.73 z-score	6.79 z-score	7.15 z-score	4.54 z-score	5.32 z-score
CCGATTAACATCAGCCCCCCGTCTGATGTTAATCGGGTCTTGATTCGCTTGACGCTGCTG	3.16 z-score	2.22 z-score	1.71 z-score	3 z-score	3.83 z-score	3.37 z-score
CCGATTAACATCACATTTCCCCATGATGTTAATCGGGTCTTGATTCGCTTGACGCTGCTG	4.9 z-score	6.14 z-score	8.95 z-score	7.21 z-score	2.25 z-score	3.87 z-score
CCGATTAACATCACATCTTCCCCTGATGTTAATCGGGTCTTGATTCGCTTGACGCTGCTG	4.99 z-score	6.11 z-score	7.12 z-score	6.39 z-score	2.45 z-score	4.78 z-score
CCGATTAACATCAGGGGAACATATGATGTTAATCGGGTCTTGATTCGCTTGACGCTGCTG	5.1 z-score	5.89 z-score	6.74 z-score	7.58 z-score	4.08 z-score	5.59 z-score
CCGATTAACATCAGGGAAAAACCTGATGTTAATCGGGTCTTGATTCGCTTGACGCTGCTG	5.74 z-score	7.26 z-score	7.89 z-score	3.82 z-score	8.13 z-score	9.06 z-score
CCGATTAACATCACGGGGGGGAATGATGTTAATCGGGTCTTGATTCGCTTGACGCTGCTG	6.98 z-score	5.54 z-score	6.1 z-score	9.46 z-score	5.39 z-score	5.91 z-score
CCGATTAACATCAGGGAATACACTGATGTTAATCGGGTCTTGATTCGCTTGACGCTGCTG	2.66 z-score	2.43 z-score	2.21 z-score	2.5 z-score	2.61 z-score	3.68 z-score
CCGATTAACATCAACGTTTTCCCTGATGTTAATCGGGTCTTGATTCGCTTGACGCTGCTG	3.04 z-score	4.61 z-score	6.7 z-score	4.29 z-score	1.51 z-score	3.21 z-score
CCGATTAACATCAAAGATTTCCCTGATGTTAATCGGGTCTTGATTCGCTTGACGCTGCTG	4.23 z-score	6.33 z-score	7.19 z-score	4.84 z-score	2.9 z-score	5.13 z-score
CCGATTAACATCAGGATTTTCCCTGATGTTAATCGGGTCTTGATTCGCTTGACGCTGCTG	5.75 z-score	8.01 z-score	7.34 z-score	3.97 z-score	4.83 z-score	8.92 z-score
CCGATTAACATCAGGGGAACTCATGATGTTAATCGGGTCTTGATTCGCTTGACGCTGCTG	6.56 z-score	6.78 z-score	7.59 z-score	5.3 z-score	6.03 z-score	4.88 z-score
CCGATTAACATCACCCATTCCCCTGATGTTAATCGGGTCTTGATTCGCTTGACGCTGCTG	6.25 z-score	5.53 z-score	7.1 z-score	5.33 z-score	2.33 z-score	4.22 z-score
CCGATTAACATCAAAAGTTTCCCTGATGTTAATCGGGTCTTGATTCGCTTGACGCTGCTG	5.05 z-score	7.19 z-score	6.7 z-score	6.99 z-score	4.85 z-score	7 z-score
CCGATTAACATCAATTTCCCGTATGATGTTAATCGGGTCTTGATTCGCTTGACGCTGCTG	2.46 z-score	4.12 z-score	4.4 z-score	3.1 z-score	1.58 z-score	3.17 z-score
CCGATTAACATCACGGGATTTTCTGATGTTAATCGGGTCTTGATTCGCTTGACGCTGCTG	5.11 z-score	4.77 z-score	4.15 z-score	1.98 z-score	6.84 z-score	5.2 z-score
CCGATTAACATCAAAGTTTTCCCTGATGTTAATCGGGTCTTGATTCGCTTGACGCTGCTG	4.37 z-score	6.15 z-score	7.61 z-score	6.07 z-score	2.47 z-score	4.93 z-score
